# OTUD3 inh: human OTUD3 deubiquitinase inhibition. inhibition, % at 25 µM. purified OTUD3, Ub-rhodamine fluorescence, 2 h. actives 0.7% (n = 47,000). AID 1645858. Q5T2D3
# Target sequence (Q5T2D3 whole entry, looked up): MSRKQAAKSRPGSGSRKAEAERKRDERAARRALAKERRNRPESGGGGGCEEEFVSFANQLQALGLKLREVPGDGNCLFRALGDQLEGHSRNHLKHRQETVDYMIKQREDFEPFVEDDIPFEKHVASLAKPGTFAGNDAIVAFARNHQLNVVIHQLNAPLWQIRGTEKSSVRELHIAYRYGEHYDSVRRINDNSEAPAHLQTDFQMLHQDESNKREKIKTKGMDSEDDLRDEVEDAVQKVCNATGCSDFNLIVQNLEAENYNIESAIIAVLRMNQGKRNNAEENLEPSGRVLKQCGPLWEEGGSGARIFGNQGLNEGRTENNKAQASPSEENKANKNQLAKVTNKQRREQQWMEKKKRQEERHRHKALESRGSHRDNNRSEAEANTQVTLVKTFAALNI
# USP28 block: blocks human USP28 ubiquitin-rhodamine cleavage | Q96RU2 | purified USP28, Ub-rhodamine cleavage fluorescence, 30 min | inhibition, % at 25 µM | actives 3% (n = 47,000) | AID 1645857
# USP30 inh: blocks human USP30 ubiquitin-rhodamine cleavage. actives 5.3% (n = 47,000). purified USP30, Ub-rhodamine cleavage fluorescence. inhibition, % at 25 µM. AID 1645860. Q70CQ3
# USP17 inh: inhibitors of human USP17 deubiquitinase; purified USP17, Ub-rhodamine cleavage fluorescence, 3 h; actives 6.5% (n = 47,000); inhibition, % at 50 µM; A8MUK1; AID 1645855
# * hit, by the source's call; i = inactive; . = not tested or not shown. A selection: hits, their analogues and other compounds. The true share with any hit is near 12%. Rule as the data show it: active = inhibition above about 30%; inactive = the rest.
SMILES,OTUD3 inh,USP28 block,USP30 inh,USP17 inh
c1ccc2c(Cc3nc(-c4ccncc4)no3)cccc2c1,-2,85*,-24,-22
O=C(NCc1ccncc1)c1nc(-c2ccncc2)no1,-1,-2,-1,-6
Cc1ccc(-c2cc3c(=O)n(Cc4noc(CN5CCCCC5)n4)ccn3n2)cc1,-12,-2,0,4
CCCN1Cc2cccc(C(=O)NCc3ccc4c(c3)OCO4)c2C1=O,11,35*,16,8
COCCCn1cnc2c([nH]c3ccc(Br)cc32)c1=O,4,.,.,65*
Cc1cc(SCc2ncon2)c(C)cc1Cl,11,69*,12,.
Cc1onc(-c2ccccc2)c1-c1csc(CS(=O)(=O)Cc2cccc(C(F)(F)F)c2)n1,-13,-15,-1,-27
COc1ccc(NC(=O)C2C3C=CC4(O3)C2C(=O)N(Cc2ccccc2)C4C(=O)NC2CCCCC2)cc1 (stereo unspecified),10,0,40*,12
COc1ccc(-c2noc(-c3nnn(-c4ccccc4Cl)c3C)n2)cc1,-5,-5,9,4
O=C(NCCCc1nc2ccccc2n1Cc1c(Cl)cccc1Cl)c1ccco1,28,47*,11,74*
Cc1ccccc1NC(=O)c1ccn(COc2ccc(Cl)cc2)n1,10,59*,19,19
Fc1ccc(-c2nc3ncccn3c2NCc2ccc(Cl)cc2)cc1F,1,11,-15,-1
Cc1ccc(N(Cc2nc3nc(C)cc(=O)n3[nH]2)C(=O)c2ccccc2F)cc1,-8,-18,-13,-17
O=C1c2c(O)cccc2C2(Oc3cccc4cccc(c34)O2)C2OC12 (stereo unspecified),47*,60*,33*,98*
CCOc1ccc(NC(=O)CSc2ncnc3c2sc2nc(CC(C)C)c4c(c23)CCC4)cc1,14,23,27,14
CCC(=O)N1CCCC1c1nnc(C(=O)Nc2ccc(C)cc2)s1 (stereo unspecified),7,16,22,8
COc1ccc(C(=O)Nc2cc(-c3cccnc3)no2)c(C)c1,-7,-9,0,.
Cc1c(NC(=O)/C=C/c2cccc(Cl)c2Cl)cccc1-n1cnnn1,-4,0,43*,25
Cn1c(=O)/c(=C/c2ccccc2)[nH]c(=O)/c1=C/c1ccccc1,4,7,20,56*
O=C(c1ccc2cc[nH]c2c1)N1C[C@@H]2C[C@H]1C[C@@H]2NS(=O)(=O)c1ccccc1,-2,0,0,-4
CC(CCc1ccccc1)NCc1c(C(=O)O)n(Cc2ccc(F)cc2)c2ccccc12 (stereo unspecified),9,34*,4,2
Cc1ccccc1C(=O)NCCn1cc(SCC(=O)Nc2ccc3c(c2)OCCO3)c2ccccc21,44*,57*,89*,22
CCN(CC)c1ccc2ccc(C(=O)N(C)Cc3ccccn3)cn12,-61,-57,-254,-64
Oc1ccc(-c2nc3c4cnn(-c5ccc(Cl)cc5)c4ncn3n2)cc1,1,.,.,32*
Cc1ccc(S(=O)(=O)N2CCN(C(=O)CN3c4ccccc4CC3C)CC2)c(C)c1 (stereo unspecified),-42,-15,-129,-7
SMILES,OTUD3 inh,USP28 block,USP30 inh,USP17 inh
Cc1ccsc1CN1CCc2nc(N3CCC(C)CC3)ncc2C1,-38,-12,-110,-27
COc1ccc(-n2nnc3c(SCC(=O)Nc4cc(C)on4)ncnc32)cc1,-3,0,-45,57*
O=C(c1cccnc1)N1CCC2(CC1)CC1(CO2)Nc2ccccc2-n2cccc21 (stereo unspecified),-12,0,-10,71*
COc1ccc(CCNC(=O)CCn2c(=O)c3ccccc3n(Cc3ccccc3C#N)c2=O)cc1OC,0,2,15,3
O=C(Nc1ccc2c(c1)OCO2)c1ccc(N2CCCC2=O)cc1,10,12,16,50*
CCn1cnc2c1c(=O)n(CC(=O)NCc1ccccc1Cl)c(=O)n2Cc1ccccc1,29,8,19,55*
COc1ccc(S(=O)(=O)N(Cc2cccnc2)Cc2cc3ccccc3[nH]c2=O)cc1,-11,-15,-26,-21
COc1ccc(Cn2c(SCc3ccc(C(=O)NCc4cccnc4)cc3)nc3ccncc32)cc1,2,.,.,29
Cc1cc(C)c2cc(CN(C(=O)Nc3ccc(Cl)cc3)C3CCCC3)c(=O)[nH]c2c1,-3,-6,36*,8
Cc1cccc(NC(=O)Cn2c(N3CCOCC3)nc(C)cc2=O)c1,-6,-11,1,-1
CCOc1ccc(N2C(=O)c3ccccc3C2C(=O)NCc2ccccc2OC)cc1 (stereo unspecified),17,14,52*,35*
CCN(CC)C(=O)c1sc(NC(=O)/C=C/c2c(F)cccc2Cl)c(C#N)c1C,23,17,-29,62*
COCCNC(=O)C1CCN(S(=O)(=O)c2ccc3c(c2)CCCC3)CC1,-5,-9,-2,-14
Cc1cccc(-c2nc3n(CC(=O)Nc4ccc(Cl)cc4)c(C)cc(=O)n3n2)c1,8,6,26,68*
O=C(Nc1nnc(C2CCCCC2)s1)c1cc(=O)[nH]c2ccccc12,-9,-39,-103,-18
Cc1ccc(NC(=O)Nc2cccn3nc(C)nc23)cc1,1,47*,14,1
COc1cccc2c1OCC(C(=O)NCc1ccc(F)cc1)=C2,-5,51*,-14,0
CCOC(=O)c1[nH]c2c(c1Cc1ccccc1OC)C(=O)CC(C)(C)C2,0,.,.,37*
O=C(Nc1ccc2c(c1)OCCO2)c1cccc2nc3ccccc3nc12,31*,30,75*,41*
CCC(C(=O)Nc1cc(=O)[nH]c2nc(COc3ccccc3)nn12)c1ccccc1 (stereo unspecified),-10,-13,-38,-10
COc1ccc(C2C(C(N)=O)=C(C)Nc3nc(SCc4ccccc4)nn32)cc1 (stereo unspecified),0,-8,-42,-7
COc1ccccc1-c1nc(Cn2c(=O)c3cnc(C)nc3n(C)c2=O)c(C)o1,-14,-10,-19,-1
CCOC(=O)c1cnn(-c2ccc(C(=O)Nc3ccc(F)cc3)cn2)c1N,-2,-13,0,-1
Cc1cccc(C)c1NC(=O)C1(NC(=O)c2ccc(Br)cc2)CCCCC1,16,9,26,35*
Cc1ccc(NC(=O)N2CCC3(CC2)Nc2ccccc2-n2cccc23)cc1,-2,7,-5,-8
CC1=C(CO)C(=O)O[C@@H]([C@@H](C)[C@H]2CC[C@H]3[C@@H]4C[C@H]5O[C@]56[C@@H](O)C=CC(=O)[C@]6(C)[C@H]4CC[C@]23C)C1,5,44*,83*,72*
Cc1cccc(C(=O)N2CCC3(CC2)CC(N(C)c2ccccc2)CO3)n1 (stereo unspecified),7,3,0,3

# High-throughput results deposited in PubChem BioAssay by Buhrlage Lab, Dana-Farber Cancer Institute and Novartis Institutes for BioMedical Research (Cambridge, Mass).
